According to ChEMBL document CHEMBL3988442, “University of Dundee, Small-Polar-MMV Screening Library” (2021):
The campaign covered roughly 48,000 compounds. About 13,000 (27%) showed an effect of 50% or more. The list shows a part of the results.

These compounds were tested on Wolbachia pipientis (assay: Anti-Wolbachia Cell-Based Screen). Details: 5 µM.
Assay type: functional
Design: scale not given: in the data most compounds retested in dose-response had high values

Compound	Percent Effect
CC(C)c1noc(C(C)N2CCN(Cc3ccccc3C#N)CC2)n1 (centres undefined)	-2.438%
Cc1nc(CSCCC(=O)NCc2cccnc2N(C)C)cs1	-3.36%
O=C(c1cc(Cl)c2c(c1)OCCCO2)N(CC1CCOC1)C1CC1 (centres undefined)	-3.487%
CCC(NC(=O)c1cccc(N2CCCC2=O)c1)c1ccc(OC)cc1 (centres undefined)	-14.69%
CCC[C@H]1CN(C(=O)c2cc(-c3cccs3)n(C)n2)C[C@@H]1N	106.1%
Cc1nc(CC(=O)N2CCC(c3nn(C)c4ncccc34)CC2)cs1.Cl	92.52%
Cc1cnc2n1CCN(C)C21CCN(C(=O)CC(C)C)CC1.O=C(O)C(F)(F)F	6.371%
CCCNC(=O)c1nc2c(o1)CN(C(C)=O)C2	21.64%
O=C1CCCCN1c1cccc(CNC2CCCC2)c1	0.3467%
CC(C)(C)OC(=O)N1CCCc2ccc(NCc3ccon3)cc21	-9.372%
O=C(NC1CCCC1)c1nc2c(o1)CN(C(=O)CCO)C2	3.342%
Cc1c(CN2CCc3[nH]cnc3C2C(=O)O)[nH]c2ccc(F)cc12 (centres undefined)	4.217%
CC(=O)N1CCC2(CC1)[C@@H]1CN(C(=O)N(C)C)C[C@@H]1C(=O)N2C	-8.179%
CC(=O)N1CCN(C(=O)NCCCN(C(C)C)S(C)(=O)=O)CC1	-2.467%
CC(C)N1CC[C@H]2[C@H](C[C@@H](Cn3cccn3)N2c2nccs2)C1.O=C(O)C(F)(F)F.O=C(O)C(F)(F)F.O=C(O)C(F)(F)F	108.8%
Clc1ccc(-c2nnc([C@H]3CCN(C4CCCCC4)C3)o2)cc1	11.2%
Cc1ccc2c(c1)C(NC1CCN(C)CC1)CCCO2 (centres undefined)	0.3143%
Fc1ccccc1CN1CCCN(c2ccc3cc[nH]c3n2)CC1	-2.258%
Cc1nc(C(=O)N2CCCC2c2c(C)nn(C)c2C)ccc1C#N (centres undefined)	-5.29%
Cc1cnn(C(C)C2CC2)c1NC(=O)c1ccc(Cn2cnnn2)cc1 (centres undefined)	7.746%
Cc1nnc(C(C)Nc2cccc(COCC(F)(F)C(F)F)c2)o1 (centres undefined)	6.562%
Cc1ccc(CN2CC[C@H]3C(=O)N(Cc4cccnc4)CCO[C@H]3C2)o1.O=C(O)C(F)(F)F.O=C(O)C(F)(F)F	-24.56%
CC(C)[C@H]1CN(C(=O)CC2CCC2)C[C@@H]1N(C)C	88.21%

Compound	Percent Effect
O=C(C1CCOC1)N1C[C@@H]2CCN(C(=O)c3cscn3)[C@@H]2C1 (some centres undefined)	85.3%
CCN1CC2(CC1=O)CN(C(C)=O)CCN(S(C)(=O)=O)C2 (centres undefined)	-3.303%
O=C(NCc1cccs1)NCC1(O)CCc2ccccc2C1 (centres undefined)	-8.141%
CCCS(=O)(=O)N1C[C@@H]2CN(Cc3ccoc3)CCO[C@@H]2C1.O=C(O)C(F)(F)F	45.1%
CC(=O)N(Cc1ncc(C)o1)C1CCN(Cc2cc(C)on2)C1 (centres undefined)	118.6%
Cc1nn(-c2ccccc2)c(C)c1CNC(=O)NC1CC1	9.435%
COC1COC2(CCN(CC3CCOCC3)CC2)C1.O=C(O)C(F)(F)F (centres undefined)	105.7%
CC(O)CN1CCN(Cc2nnc(C3CC3)o2)CC1 (centres undefined)	3.93%
CCCc1cc(C(=O)N2C[C@H]3CCC[C@@]3(CO)C2)[nH]n1	14.56%
CC(=O)NCCc1ccc(S(=O)(=O)N(CC(C)C)C(C)C)s1	-14.51%
Cc1cc(CNC(=O)[C@H]2CCCCN2C(=O)OC(C)(C)C)on1	-34.39%
CC(C)NS(=O)(=O)c1cc(C(=O)O)cc(-c2ccc(CN(C)C)cc2)c1	-14.22%
COCCN(C)C[C@@H]1CN(C(=O)C(C)(C)c2ccccc2)C[C@@H]1CO	115.8%
CCN1CCN(S(=O)(=O)N2CCC(OC)CC2)[C@H]2CS(=O)(=O)C[C@H]21	-12.77%
O=C(C1CCC1)N1C(CN2CCOCC2)[C@]2(O)CC[C@H]1CC2 (some centres undefined)	92.68%
COCCN(Cc1sccc1C)C(=O)C1CCCN(C(N)=O)C1 (centres undefined)	10.64%
CCS(=O)(=O)N1CCc2nc(N3CCCC3)nc(N(C)C)c2CC1	3.292%
O=C(O)C(F)(F)F.O=C(O)C(F)(F)F.O=C(O)c1c(-c2cncnc2)ncc2c1CCN(Cc1ccco1)C2	112.5%
Fc1cccc(N2CCCC3(CN(Cc4nccs4)CCO3)C2)c1.O=C(O)C(F)(F)F.O=C(O)C(F)(F)F (centres undefined)	-19.19%
CN(C)CC1(O)CCN(C(=O)Cc2ccc3c(c2)CCCC3)C1 (centres undefined)	97.61%
CCS(=O)(=O)NC[C@]12COC[C@H]1CN(CCc1ccccc1)C2.O=C(O)C(F)(F)F	-14.92%
Cc1ccc(NC2(C(=O)NC(C)c3ncn[nH]3)CCCC2)cc1 (centres undefined)	4.641%
CC1CCCCN1S(=O)(=O)NCCN/C(O)=C1/N=CC=CC1=O (centres undefined)	-4.587%

Compound	Percent Effect
Cc1cc(C2CCCN(CCS(=O)(=O)c3ccccc3)C2)n[nH]1 (centres undefined)	111.9%
CCCS(=O)(=O)N(C)C(=O)CCc1ccccc1	-9.766%
CS(=O)(=O)N1CCO[C@H]2[C@@H](Oc3ncccc3F)CC[C@@H]21.O=C(O)C(F)(F)F	100.8%
COc1ccc(CN2CCC=C(C(C)NC(C)=O)C2)cc1 (centres undefined)	-15.58%
c1ccc(CCCC2CN(Cc3ncc[nH]3)CCO2)cc1 (centres undefined)	98.97%
COc1cccc(C2C3=C(COC3=O)Nc3[nH]nc(C)c32)c1OC (centres undefined)	3.331%
CCc1nc2n(n1)CC(NCc1noc(-c3ccc(C)cc3)n1)CC2 (centres undefined)	89.35%
CC1CCN(C(=O)[C@H]2C[C@@H]3CCN(CC4CCOCC4)C[C@@H]3O2)CC1.O=C(O)C(F)(F)F	-3.152%
Cc1ccc(OCC(O)CN(C)CC(=O)Nc2cc(C)on2)c(C)c1 (centres undefined)	9.432%
Cc1csc(C(C)(C)NCC(=O)N2CCCC(C(F)(F)F)C2)n1 (centres undefined)	-11.49%
COCCN1CCC(CN(CC2CCCO2)C(=O)CCNC(C)=O)CC1 (centres undefined)	-5.608%
NC(=O)c1cc(-n2cc(-c3cccc(C(=O)O)c3)cn2)cs1	-1.419%
COc1cccc(C(=O)NCC2CCN(C(=O)c3ccoc3)CC2)c1	-1.127%
O=C(c1ccc[nH]1)N1CCC(c2nccn2Cc2ccncc2)CC1	-7.637%
CCCNc1ccc(C(=O)NCCc2cccc(OC)c2)cn1	121.7%
Cn1cc(C(=O)N2CCCC(Cc3cccc4ncccc34)C2)cn1 (centres undefined)	153.9%
CS(=O)(=O)N1C[C@@H]2COC[C@]2(CN2CCOCC2)C1.O=C(O)C(F)(F)F	2.768%
O=S(=O)(c1ccc(F)cc1)N1CCCCC1c1cc[nH]n1 (centres undefined)	93.21%
CN(C)CCOc1ccccc1N1CCN(C(=O)C(C)(C)C#N)CC1	12.48%
NCC(=O)N1CCC(c2cccc(Oc3ccccc3)n2)CC1	130.3%
Cc1ccc(CN(CC(=O)NC2CCOCC2)c2ccc(F)cc2)o1	-4.166%
CCCn1nc2c(cc1=O)CN(CC(=O)N(C)c1nccs1)CC2	-22.84%
O=S(=O)(c1ccccc1F)N1CCC(Oc2cccnn2)CC1	-7.526%

Compound	Percent Effect
Cn1cc(N2CCCC(NCc3cccc4c3OCCCO4)C2)cn1 (centres undefined)	5.522%
O=C(O)C(F)(F)F.c1nc2c(c(C3CC3)n1)CCN(Cc1ccc3c(c1)OCO3)CC2	-14.88%
CN(C)C(=O)CC1CCOc2ccccc21 (centres undefined)	-4.71%
COc1ncc(CN2C[C@@H]3CC[C@@](O)(c4ccc(C)cn4)[C@@H]3C2)cn1.O=C(O)CC(O)(CC(=O)O)C(=O)O	114.7%
CCC(CNC(=O)C1CCC1)(OC)c1ccccc1 (centres undefined)	-1.894%
COCCn1cnnc1Cn1ccnc1-c1ccoc1	3.29%
COc1ccccc1-c1ncc(CN2CCCC(CCC(N)=O)C2)s1 (centres undefined)	16.75%
CCc1nc(CN(C)CC(c2cccs2)N2CCOCC2)no1 (centres undefined)	-2.837%
CN(Cc1ccsc1)C(=O)CN1CCCCC1Cn1cccn1 (centres undefined)	-3.818%
COCc1c(Br)cccc1NC(=O)N(C)CCO	-0.915%
Cc1csc(CN(C)CCOc2ccccc2)n1	-0.03273%
Cc1nn(C)c(C)c1C1CCCN1C(=O)CCc1cscn1 (centres undefined)	-3.183%
OCCN1CCC(CNCc2ccc(Br)cc2)CC1	-27.23%
O=C1COc2ccccc2N1CCCn1cnnn1	-11.05%
COCC(O)CN1CCC(NC(=O)c2ccccc2Cl)CC1 (centres undefined)	-8.699%
COCCN(C)C[C@@H]1CN(c2nc(C)cc(C)n2)C[C@@H]1CO	106.7%
O=C(NCC1CC1)C1CCC2(CCN(C(=O)c3ccco3)CC2)O1 (centres undefined)	87.87%
COc1ccc(C)cc1CSCCn1nc2ccccn2c1=O	4.389%
COCc1cccc(C(=O)N2CCCN(C(=O)OCC(C)C)CC2)c1	8.994%
O=c1[nH]c(N2CCOCC2)nc2c1CN(Cc1cccnc1)CC2	111.6%
